Bioassay records: PubChem BioAssay, Sanford-Burnham Center for Chemical Genomics
iPSC survival up – hiPSC single-cell survival enhancement | 360,000 tested, 0.044% active | ATPlite luminescence; 100% = ROCK inhibitor wells, 0% = DMSO | survival enhancement, % at 20 µM; in the data active means survival enhancement above about 18%;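 further: cells exposed to compounds for 16 hours before the ATP read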
SKN-1 inh – blocks SKN-1 activity in C. elegans | 360,000 tested, 0.49% active | inhibition, % at 21.8 µM | C. elegans VP596 Pgst-4::GFP/RFP ratio, acrylamide-induced, 24 h | AID 624304;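 active means interference check ratio from 0.5 to 1.5 plus GFP to RFP signal ratio inhibition reaching or exceeding a fixed threshold, cut at about 30% in these data, passing the limit was not always enough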
H9c2 TAG inh – inhibitors of triacylglycerol accumulation. H9c2 cells, Nile Red lipid (TAG) fluorescence; cells loaded with 200 µM oleic acid. inhibition, % at 12.5 µM. 230,000 tested, 0.66% active. AID 651582;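 active means pattern-corrected inhibition of lipid staining of at least 50% with the nuclear-stain viability signal not falling by more than 50%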;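 further: 0% = DMSO wells and 100% = triacsin C control wells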
CRFR2-BP antag – CRF-BP/CRF-R2 complex antagonism; inhibition, % at 11.8 µM; HEK293 CRF-R2/CRF-BP, CRF-induced calcium fluorescence; 350,000 tested, 0.59% active;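 active means inhibition of the ligand-induced calcium signal above about 50% at the single tested concentration, limit read from the data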
Cardio protect – protects H9c2 cardiomyocytes from peroxide injury. H2O2 injury protection, ATPLite, 2 h. protection from H2O2 cell death, % at 20 µM. 360,000 tested, 0.63% active. AID 588492;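 active means compounds giving at least 50% protection of heart cells from peroxide-induced death in the single-dose screen, raw or plate-pattern-corrected value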;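 further: 0% = DMSO wells with peroxide and 100% = DMSO wells without peroxide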
CRFBP-R2 agonist – CRF-BP/CRF-R2 complex agonism; HEK293 CRF-R2/CRF-BP, calcium dye fluorescence (FLIPR); percent of saturating CRF peptide response; activation, % at 13.2 µM; 350,000 tested, 0.46% active;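 active means activation of at least 50%, plus an integration ratio under a set limit after plate pattern correction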;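 further: plate controls were neutral control wells without compound for no effect and CRF at EC100 for full effect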
* = called active by the depositor; / = not tested or not shown. This is a sample that favours compounds with a hit; in the whole collection about 2.5% have one here.

SMILES | iPSC survival up | SKN-1 inh | H9c2 TAG inh | CRFR2-BP antag | Cardio protect | CRFBP-R2 agonist
CCN(CC)c1nc2ccccc2n2cnnc12 | -0.2 | 31.7 | / | 3.1 | 1.0 | 1.6
CN(Cc1ccc2c(c1)CCCN2C)C(=O)[C@H]1O[C@@H](n2cnc3c(N)ncnc32)[C@H](O)[C@@H]1O | 2.9 | 6.3 | / | / | 4.7 | /
c1ccc(Nc2nc3ccccc3n3nnnc23)cc1 | 2.7 | 1.2 | 22.5 | -43.2 | 27.9 | 12.5
Fc1cccc(NC(=S)NCc2ccc(Cl)cc2)c1 | -0.3 | -0.8 | -8.7 | 53.9* | -5.7 | -2.5
C[C@@H]1CC=C[C@H]2[C@H]1C(=O)N(Cc1ccccc1)[C@H]2c1ccc(-c2ccc(N(C)C)cc2)cc1F | -1.3 | 22.8 | 5.8 | -3.0 | -12.5 | -1.9
CC(C)N1CCc2c(sc(NC(=O)c3ccc4ccccc4c3)c2C(N)=O)C1 | -0.4 | 9.6 | 32.4 | -114.7 | -9.1 | 124.3*
COc1ccc2c3c(cccc13)OC2=O | -0.4 | 5.6 | / | -0.9 | 2.9 | -0.6
CC(C)(C)n1nnnc1C(c1ccccc1)N1CCN(c2ncccc2C(F)(F)F)CC1 (stereo not drawn) | -0.5 | 3.4 | / | / | / | /
Cc1nc2cc(C(=O)O)ccc2n1-c1ccc(F)cc1F | 0.0 | 13.4 | 4.4 | 4.8 | -6.3 | -2.0
C=CCc1cccc(/C=N/NC(=O)CNc2ccccc2OC)c1O | -1.6 | -17.2 | / | -9.2 | 63.1* | -0.6
c1ccc(N2CCOCC2)c(Nc2nc3ccccc3n3cnnc23)c1 | -0.9 | 14.2 | 19.1 | 4.8 | 81.0* | 1.0
COc1ccc(NC(=O)/C(C#N)=C\c2ccc(Br)o2)cc1 | -0.1 | 5.6 | -5.3 | 12.0 | 5.8 | 0.7
CC(C)CC(=O)Nc1ccc(Oc2ccc(NC(=O)CC(C)C)cc2)cc1 | 5.6 | -15.2 | 7.2 | 9.3 | 8.7 | 2.1
COc1ccccc1-c1cc(C(=O)NN)[nH]n1 | 0.0 | -0.4 | -4.5 | 57.2* | 3.6 | -0.9
CCCC(=O)Nc1ccc(-c2nc3cc(C)c(C)cc3o2)c(O)c1 | 0.6 | 4.9 | 6.8 | 75.2* | -9.6 | 3.1
Cc1ccc(C)c(C(=O)Nc2cc(C)nn2-c2nc(C)cc(C)n2)c1 | 2.7 | 12.0 | 2.0 | -12.7 | 50.2* | -3.8
CCCCC(CC)CO (stereo not drawn) | -0.7 | -9.7 | / | 14.4 | 0.6 | -2.8
Cc1ccccc1NC(=O)CSC1=C(C#N)C(c2ccsc2)CC(=O)N1 (stereo not drawn) | -1.6 | 37.5* | 10.1 | -11.5 | -0.8 | 2.5
Cc1cc(C)c2nc(N3CCN(C)CC3)c(C#N)cc2c1 | 21.2* | 21.4 | 8.9 | 0.4 | -0.7 | -4.5
COc1ccccc1/C=C/c1nc(S(=O)(=O)c2ccccc2)c(N(C)C)o1 | -0.3 | 6.5 | / | 71.9* | -0.9 | -0.7
COc1cc(Cl)ccc1OCc1cc(C(=O)NC2CCc3ccccc32)no1 (stereo not drawn) | -0.4 | -3.5 | -30.8 | 5.0 | -7.2 | 2.4
Cc1cc(C)c(OCC(=O)NCCCn2nc(C)cc2C)c(C)c1 | 0.1 | 5.5 | -19.4 | -0.4 | -2.0 | 0.3
Cc1c(Cl)cnc(NC(=O)COC(=O)c2ccc([N+](=O)[O-])s2)c1Cl | -3.5 | 8.2 | / | -11.3 | 67.6* | -0.4
O=C(CNC(=O)C12CC3CC(CC(C3)C1)C2)Nc1ncccc1O | -0.4 | 9.9 | -3.9 | 3.0 | -1.4 | -1.7
CC(C)c1ccc(N(C(=O)C(F)(F)F)C(C(=O)NC2CCCCC2)c2ccncc2)cc1 (stereo not drawn) | -1.9 | -20.0 | / | -14.6 | 3.0 | -0.3
SMILES | iPSC survival up | SKN-1 inh | H9c2 TAG inh | CRFR2-BP antag | Cardio protect | CRFBP-R2 agonist
Cc1cc(-c2ccccc2)nc(N/N=C/c2ccc([N+](=O)[O-])cc2)n1 | -0.7 | 8.6 | / | -23.9 | 53.4* | 1.2
Brc1ccc(-c2csc(N/N=C/c3ccco3)n2)cc1 | -0.4 | 65.1* | 14.3 | -42.6 | -0.4 | 0.9
Cc1cc(C)c2nc(SCC(=O)Nc3ccccc3N3CCOCC3)c(C#N)cc2c1 | -1.7 | 6.4 | 2.7 | -4.5 | -3.4 | 0.0
Clc1ccc(-c2csc(N/N=C\c3cccnc3)n2)cc1 | -2.4 | 2.4 | 23.5 | -56.9 | -3.9 | 4.1
CCC(C)c1ccc(C(C)NC(=S)NC2CCCCC2)cc1 (stereo not drawn) | -0.4 | 5.9 | -20.5 | -61.8 | -15.8 | 10.0
COc1ccc(NC(=O)C2Cc3c(-c4cccc(C(N)=O)c4)ccnc3O2)cc1 (stereo not drawn) | 0.3 | -13.7 | 19.1 | / | 21.6 | /
COc1ccc(NC(=O)C(CC(C)C)NC(=O)C2CCCCC2)c(OC)c1 (stereo not drawn) | 0.0 | 7.8 | 16.5 | -8.1 | -9.5 | -11.4
COc1ccccc1CN(C)C(=O)c1cc(-c2cc(OC)c(OC)c(OC)c2)nc2ccccc12 | 0.0 | 9.2 | / | -13.3 | 50.4* | 0.5
CN(C)S(=O)(=O)c1ccc(N2CCCC2)c(C(=O)NCCc2ccc(F)cc2)c1 | -0.3 | -23.4 | -4.9 | -5.0 | 9.5 | -0.6
O=C(Nc1ccccc1)C1CC(=O)N(C2CCCCC2)C1 (stereo not drawn) | -2.4 | 41.5* | 1.3 | 0.1 | 14.7 | 0.1
O=C(OCC(=O)N1CCN(C(=O)c2ccco2)CC1)c1cc(-c2ccco2)nc2ccccc12 | -0.9 | 9.6 | / | 10.7 | 49.0* | 0.4
CCCN1CCc2c(sc(NC(=O)c3ccc(S(=O)(=O)N(C)c4ccccc4)cc3)c2C(=O)NC)C1 | 0.6 | 6.4 | 9.2 | -62.8 | 15.5 | 63.1*
O=c1c(-c2ccc(Br)cc2)coc2c(CN3CCCCC3)c(O)ccc12 | -0.2 | 1.8 | / | -0.8 | 8.8 | -1.3
Oc1c(Br)cc(Br)cc1C=Nc1ccc2c(c1)OCO2 | 0.7 | 6.5 | / | 17.6 | 41.3 | 1.3
Cc1ccc(C(=O)c2cc([N+](=O)[O-])ccc2N2CCCCC2)c(C)c1 | -0.6 | 4.0 | / | -130.4 | -15.2 | 133.3*
Cn1cc(-c2coc3c(C(=O)NCc4cccc(Cl)c4)cccc23)cn1 | -1.9 | 4.4 | -11.0 | / | 0.5 | /
COc1ccccc1NC(=O)C(C)OC(=O)Cc1n[nH]c(=O)c2ccccc12 (stereo not drawn) | 1.1 | -15.3 | 70.3 | -14.3 | 66.0* | 0.8
Cc1ccc(CCNC(=O)C2CCC(=O)N2C2CCCC2)cc1 (stereo not drawn) | -0.5 | 7.0 | / | 62.5* | 5.5 | -0.6
Cn1c(=O)n(Cc2ccccc2Cl)c2ccccc21 | 1.3 | 8.9 | 15.1 | 52.5* | 11.7 | 0.0
O=C(NC1CC1)c1cccc2c1C(=O)c1ccc(N3CCC(Cc4ccccc4)CC3)cc1S2(=O)=O | -2.6 | 10.2 | 2.0 | -39.7 | -3.1 | 83.2*
CC(C)NC(=O)C1(C)CN(S(C)(=O)=O)CC(=O)N1CCc1ccccc1F (stereo not drawn) | / | 21.7 | / | / | / | /
COc1cccc(CNC(=O)CN(C)S(=O)(=O)c2ccc3c(c2)n(C)c(=O)c(=O)n3C)c1 | 0.4 | 1.0 | / | -8.2 | 6.6 | -0.8
Cc1cc(F)ccc1S(=O)(=O)NCC1CC2CCC1C2 (stereo not drawn) | 0.4 | 24.9 | / | -92.6 | -10.4 | 87.5*
